FPR binder – ligands of human FPR, also counter-screen for FPRL1 ligands; FPR-expressing cells, fluorescent ligand binding, flow cytometry; inhibition, % (no concentration beside the values); P21462; AID 440; actives 0.74% (n = 24,000);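 also: 0% = buffer wells and 100% = receptor blocker peptide wells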
VLA-4 antagonist – inhibition of LDV-FITC ligand binding to human VLA-4 integrin; P13612; Jurkat cells, LDV-FITC binding with Mn2+, flow cytometry; 100% = Mn2+-driven binding gain fully reversed; inhibition, % at 10 µM (by protocol); actives 0.2% (n = 24,000);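 active = inhibition above 50%; inconclusive = compound itself fluorescent, judged against control cell fluorescence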;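 also: 0% = Mn2+ stimulated cells lacking compound and 100% = ligand binding without Mn2+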
Prostate diff – LNCaP prostate cell differentiation activation; flow cytometry side scatter, 4 d; side scatter shift, % at 10 µM; actives 0.56% (n = 24,000); AID 795;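 active = side scatter shift above 30%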;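 also: androgen-responsive LNCaP prostate cancer cells in charcoal-stripped serum medium; percent of cells past a gate set so DMSO wells show 10% shift; higher shift means more granular cells and more differentiation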
FPRL1 ligand – ligands of human FPRL1, also counter-screen for FPR ligands. P25090. FPRL1-expressing cells, fluorescent ligand binding inhibition, flow cytometry. inhibition, % (test concentration not listed). actives 0.3% (n = 24,000);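 also: 0% = buffer alone and 100% = receptor blocker peptide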
VLA-4 agonist – allosterically activates the human VLA-4 integrin; Jurkat cells, LDV-FITC binding, flow cytometry; 24,000 tested, under 10 active; P13612; activation, % at 10 µM (by protocol);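 active = fluorescent ligand binding to cells raised by more than 40% of the manganese-induced maximum; inconclusive = compound's own fluorescence above 85% of the ligand control signal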;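 also: 0% = ligand binding without compound and 100% = manganese-stimulated maximal binding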
Jurkat autofluor – compound fluoresces in Jurkat cells, VLA-4 screen interference | compound autofluorescence, flow cytometry; hits give high values; 1 = vehicle-only cell background | fluorescence ratio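 (tested at 10 µM compound in the well)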 | actives 0.61% (n = 24,000);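 active = fluorescence ratio above 2.44, which is 1 plus 3 SD of all ratios; inconclusive = signal too bright to measure linearly, ratio around 10 or more; inactive = fluorescence ratio below 2.44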;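 also: green fluorescence of cells measured with 488 nm excitation and 530 nm emission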
An asterisk follows results filed as active; ? = inconclusive; · = not tested or not shown. A selection: hits, their analogues and other compounds. The true share with any hit is near 2.4%. Rule as the data show it, unless noted: active = inhibition above about 30%; inconclusive = no clear call, values can overlap the other calls; inactive = below that.

SMILES	FPR binder	VLA-4 antagonist	Prostate diff	FPRL1 ligand	VLA-4 agonist	Jurkat autofluor
CC(C)(C)NC(=O)C1CCCN(S(=O)(=O)c2cccc3cccnc23)C1 (stereo not drawn)	35*	-17	3	27	1	1
CCN(CC)CCCNC(=O)c1cn(CCOC)c(=O)c2c1c1ccccc1n2C	-2	-5	16	8	-3	1.1
COc1cccc(-c2nc(CS(=O)(=O)CC(=O)NCCCN3CCc4ccccc4C3)c(C)o2)c1	-9	9	8	-5	1	1.1
CCOC(=O)c1sc2ncnc(N3CCN(c4ccc(OC)cc4)CC3)c2c1C	-6	9	35*	1	-6	1.1
CCSc1nc(O)c(C2OC(=O)c3c2ccc(OC)c3OC)c(=O)n1-c1ccccc1 (stereo not drawn)	34*	14	13	0	-7	0.96
COc1ccccc1-n1c(C)nnc1SCC(N)=O	0	-16	8	3	5	0.99
COc1cccc(CNC(=O)Cn2cc3c(n2)CCCC3)c1	40*	-20	1	30	-1	1.1
CC(=O)Nc1nc(C)c(-c2csc(Nc3ccc(O)cc3)n2)s1	-6	28	19	-7	-28	1.2
O=C(NCc1cccnc1)C1c2ccccc2C(=O)N1C1CCCCCC1 (stereo not drawn)	62*	?	4	25	?	1.1
O=C(c1ccco1)N1CCN(c2nc3ccccc3n3nnnc23)CC1	-9	?	6	-6	?	9.4*
C=C(C)C1Cc2nc(N)nc(C)c2C1 (stereo not drawn)	-2	17	6	0	-7	0.94
NS(=O)(=O)c1cc2c(cc1C(F)(F)F)NC(Cc1ccccc1)NS2(=O)=O (stereo not drawn)	-6	-16	2	-1	0	1
COC(=O)Nc1sccc1C(=O)Nc1sccc1C(=O)OC	-3	?	32*	5	?	2.2
CC(C)c1cc(C(=O)Nc2cccc(Cl)c2)no1	-1	7	8	3	0	1.1
Cc1ccccc1-c1nc(CN2CCC(C(=O)O)CC2)c(C)o1	-6	-18	4	-4	-2	1
COc1cc(C2/C(=C(\O)c3ccc4c(c3)CC(C)O4)C(=O)C(=O)N2CCCn2ccnc2)ccc1O (stereo not drawn)	44*	·	·	33*	·	·
CCCc1[nH]nc2c1C(c1cccc(OC(=O)c3ccco3)c1)C(C#N)=C(N)O2 (stereo not drawn)	-5	11	7	3	-4	1.1
COC(=O)CCC(=O)N1CCc2cc(S(=O)(=O)N3CCN(c4ccccc4Cl)CC3)ccc21	-2	?	10	-3	?	1.3
COc1ccc(-c2cn3cccnc3n2)cc1NC(=O)C1CC1	-4	28	12	76*	-6	1.1
N#CC1=C(SCC(=O)c2cc3ccccc3oc2=O)NC(=O)C(C#N)C12CCCC2 (stereo not drawn)	-2	68*	14	-2	-36	1.2
COC(=O)C1(S(=O)(=O)c2cccc3nsnc23)CC1	33*	-2	14	84*	-2	1.2
CC(C)c1cc(C(=O)Nc2cc(Cl)ccc2O)no1	-19	?	6	-12	?	3.8*
COc1ccc(NC(=O)CCc2nc(-c3ccccc3F)no2)cc1	3	-34	5	-5	6	0.97
COc1ccc(Cn2c(CCC(=O)NCc3ccco3)nc3cccnc32)cc1	0	2	4	13	?	1.1
N#C[C@@H]1[C@@H]2C(=O)N(c3ccc4c(c3)OCCO4)C(=O)[C@@H]2C2c3ccccc3C=CN21 (stereo partly drawn)	-22	?	6	-17	?	5.2*
O=c1c[n+]([O-])c2ccccc2n1OCc1ccccn1	-4	?	10	5	?	1.7
CCCC(=O)c1cc2ccccc2oc1=O	4	-34	0	1	0	1
COc1cc(C)nc(SCC(N)=O)n1	-2	-4	7	8	5	1
CCCCCOC(=O)Cn1c(=O)oc2ccccc21	31*	-23	3	23	-3	1

Bioassay records: PubChem BioAssay, NMMLSC
